Results taken from the supplement of paper PMC12632987.

B1: GBRAPL2_85_7419 (protein)
chain: MEKVTIVARSLAEAVDMAVDVVEALEPEGEIEVDLIVLVPSSELEAALAALPAAAAELKARLQELARRHPGLVVRAEVEIFDSDTREFHPDVRRFTVRDE
B2: GBRAPL2_63_7407 (protein)
chain: MTVRKVLEALLEHAILDLDTAERLEEALENETDEEELFETLVEAILDIRPELTPEEAREVAEKLVELAKQSEELLKEAVRALTTLSKEEFLAYLDELVAK
B3: GBRAPL2_93_7422 (protein)
chain: MKVKVTIIRLVNGEVVEEEEREVTVEEAKKLIEELLKEAVANGERVIIEIYDKDTGWTFGDYVENEEQAEKALKRAKEILDDLEKEGKEVEITITIEKKT
B4: GBRAPL2_83_7414 (protein)
chain: TTIELDLLLEVKLKGDEEEKEELLDLMVEAADRLRELGASAAVAIKEENGVLEVEVHVIAVGDEELVKKVEEKLKEAAEEIKKKFPKAEVKVEVLERKEL
B5: GBRAPL2_83_7413 (protein)
chain: MTVRLALELTVTLEGDEEEKEALLDMMVETADELRKLGAAAVVAIEEEDGVLTIVLDVLVVGNKEQVEKVKKKLEEAAKEIKEKFPNAKVEVKVLEEEEL
B6: GBRAPL2_83_7410 (protein)
chain: MEVLLELELTVTYKGNEEDKEKILDMLLEAQDKLRELGATAVVAEKLENGVYTFSLYAIYRGPREGAEKVRKTLEEFAEKIKKEFPEAKVEVKVLEEREL
B7: GBRAPL2_85_7420 (protein)
chain: MEKITIVARTLEEAVEMAVDVVEALDPKGEIEVELIVLVPSSELEKAIAELPKAAEELKKKFQELAKKHPGLKINAEIEIFDSDTREFHPDVKKFTVEDK
B8: GBRAPL2_83_7411 (protein)
chain: MKIELDVELTVVIKGDEEEVEKIEDMMVETARELRKLGAAAVVATKEEDGVYTFVLDVLYVGDEEGAKKVIELLKESAEKIKKEFPEAKVTVKVVEKKVL
B9: GBRAPL2_64_7408 (protein)
chain: AKVHLAIAYEFKESTENGKKVLKLEATVYVIEDGEITELEAEVTATQLSETTWEVKLVLRQPDGSVLERTEVVTVPYEDVETEMLDLILEAAREAVAARR
B10: GBRAPL2_64_7409 (protein)
chain: PKVHLAIAYEVEEREEDGKKVLVLDATVYVIKDGEITELEAKVVAEQLSETTWLVKLELKKPDGSVIKREEVVEAPWEDVETEMLELVDEAAREAVEEEE
B11: GBRAPL2_85_7421 (protein)
chain: TEKVTIVAHTLEEVVDMSVDVLEALEPKGTVEIEGIVAVPSSELEKALKELPKAAEELKKRLEELAKKRPGLTINAEIRIFNLDTKEFHPKVEKFTVKNE
B12: GBRAPL2_83_7415 (protein)
chain: VERTVLITTEITVRHPDLTEEEALDLAGDVAARLREHGVKTVVGVEERDGVVHIVLESLTPDDPALRAAIDEEVDALVAELRARGAEVEVRREEEVVDVP
B13: GBRAPL2_83_7416 (protein)
chain: MKKRVLITHEIEVKSEKVTKEEALDLAGDVAERLREKGIAAVVSVEEEDGVILVEIEALLEDSEEKIKIVEEEVEKLVKRLEELGAEVKLKTEREEEIVP
B14: GBRAPL2_83_7418 (protein)
chain: VKTIRVITYDIEIKSENITEEEALDMAGDVAEELRKKGVKTVVGVEEENGVVHVTLEAIHEDDEELRKLIDEEVEKLVKELEAKGAEVKVKVEEELEEIE
B15: GBRAPL2_63_7406 (protein)
chain: SAVRRVLEALLRHAILDLDTAELLDEALETETDEEALYETLVEAILRIRPELTPEEAREVADKLIALAEQSEALLAEAVRDLTTLSKEEFLARLDALVAE
B16: GBRAPL2_83_7417 (protein)
chain: VKKLKVITHDIEIKSENITEEEALDMAGDVAAELRKHGIKTVVGVERENGVVKVELESIMEDNEEKEKLVHEEVEKLVEELKKKGAEVKVETEEEIVEVE

Target: GABARAPL2, P60520
Assay: median log2 fold change of GCK-ALFA target abundance (FLAG IP / Myc IP barcode read proportion) (log2 ratio); each designed protein is fused to an ALFA-tag nanobody in HEK293 cells to bring the named protein to FLAG-tagged glucokinase (GCK); Myc marks an untargeted standard; higher = target protein stabilised (more abundant)
Conditions: target protein: 3xFLAG-MCP-GCK-ALFA reporter; HEK293 landing pad (RPLP)
Summary of the method: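 The readout is target abundance, the per-binder median log2 ratio of FLAG to Myc barcode read proportions. It came from HEK293 landing-pad cells carrying a recombined ALFA-nanobody-fused binder library, induced with 2 μg mL^−1 doxycycline and transfected with a plasmid for a FLAG-tagged target and a Myc-tagged standard. After 48 h, lysates were immunoprecipitated with anti-FLAG and anti-Myc, and circular RNA barcodes were reverse transcribed, amplified and sequenced. Each barcode needed a proportion of at least 10^−7 in both replicates and each binder at least 3 barcodes per replicate, a pseudocount of 10^−6 was added, and the replicates were pooled.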

Chain of GABARAPL2, P60520 (P60520 whole entry, the tested form may be a part): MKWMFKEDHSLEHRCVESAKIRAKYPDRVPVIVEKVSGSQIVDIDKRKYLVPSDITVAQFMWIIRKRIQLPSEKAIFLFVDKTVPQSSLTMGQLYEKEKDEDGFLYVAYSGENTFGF

Binder | median log2 fold change
B1 | 0.0842
B2 | 0.0216
B3 | 0.15
B4 | 0.119
B5 | -0.417
B6 | -0.0517
B7 | 0.19
B8 | -0.364
B9 | 0.118
B10 | -0.0236
B11 | 0.266
B12 | -0.00519
B13 | 0.184
B14 | 0.388
B15 | -0.0969
B16 | 0.0338
